Screening results as filed in PubChem BioAssay.
Mac1 fbg inh: inhibitors of CD11b/CD18 adhesion to fibrinogen, primary screen, K562 cells, luminescence | Integrin beta-2 (Homo sapiens) + Integrin alpha-M (Homo sapiens), P05107+P11215 | ATPlite luminescence; Mn2+ added to activate the integrin | inhibition, % at 10 µM | 93,000 tested, 0.54% active | AID 1497, 2009;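 active = primary inhibition of 50% or more at 10 µM, then 40% or more on retest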
CD11b adhes enh: enhancers of CD11b/CD18 adhesion to fibrinogen, primary screen, K562 cells, luminescence | Integrin beta-2 (Homo sapiens) + Integrin alpha-M (Homo sapiens), P05107+P11215 | AID 1499, 2009 | 93,000 tested, 0.07% active | ATPlite luminescence | activation, % at 10 µM;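 active = 10 µM primary screen giving 50% or more activity, confirmed by 40% or more on retest at that dose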
CYP2C19 act: human CYP2C19 activators, primary screen, biochemical, luminescence; recombinant CYP2C19, luciferin-H EGE luminescence; stronger effect = higher value; 0 = fully inhibited enzyme, 1 = untreated enzyme; activation factor at 5 µM; 96,000 tested, under 10 active; AID 1025, 2008;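 active = activation factor of at least 2 at 5 µM in the primary screen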
CYP2C19 inhib: blockers of cytochrome P450 2C19 activity – biochemical, luminescence, ADME assay, primary screen. CYP2C19 Supersomes, luciferin-H EGE luminescence, 30 min. inhibition, % at 5 µM. P33261. 96,000 tested, 21% active;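 active = CYP2C19 inhibition above a set limit at 5 µM in the primary screen, cut at about 50% in these data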
CYP2C9 inhib: blockers of cytochrome P450 2C9 activity – biochemical, luminescence, ADME assay, primary screen. P11712. CYP2C9 Supersomes, luciferin-H conversion. inhibition, % at 5 µM. 96,000 tested, 20% active;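 active = blocking of liver enzyme CYP2C9 beyond about 50% at 5 µM, limit read from the data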
Target sequence (P11712 whole entry, looked up): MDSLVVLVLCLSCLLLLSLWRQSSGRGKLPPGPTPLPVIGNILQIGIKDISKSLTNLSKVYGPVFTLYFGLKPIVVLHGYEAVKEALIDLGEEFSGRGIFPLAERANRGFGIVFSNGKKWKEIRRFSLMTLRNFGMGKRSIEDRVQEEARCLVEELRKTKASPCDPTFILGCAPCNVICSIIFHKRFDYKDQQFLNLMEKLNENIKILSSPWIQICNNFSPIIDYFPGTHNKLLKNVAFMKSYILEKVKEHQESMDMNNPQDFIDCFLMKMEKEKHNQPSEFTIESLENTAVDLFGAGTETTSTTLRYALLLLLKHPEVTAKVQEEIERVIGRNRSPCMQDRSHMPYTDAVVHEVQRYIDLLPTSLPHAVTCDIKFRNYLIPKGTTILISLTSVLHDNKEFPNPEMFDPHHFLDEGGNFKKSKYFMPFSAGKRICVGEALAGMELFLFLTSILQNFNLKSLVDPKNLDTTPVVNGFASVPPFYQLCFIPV
CYP2C9 act: human CYP2C9 activators, primary screen, biochemical, luminescence | 96,000 tested, 1.4% active | activation factor at 5 µM | recombinant CYP2C9, luciferin-H conversion; stronger effect = higher value; factor 1 = untreated enzyme, 0 = blocked | AID 1024, 2008 | Cytochrome P450 2C9 (Homo sapiens), P11712;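 active = activation factor of 2 or more for CYP2C9 at a 5 µM dose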
Hits are given with their value. Hits are enriched below; roughly 28% of the tested compounds scored in any of these assays.

Results for COc1cc(NC(=O)CN2c3ccccc3CC2C)cc(OC)c1OC (centres undefined) ?
Mac1 fbg inh: inactive; CD11b adhes enh: inactive; CYP2C19 act: inactive; CYP2C19 inhib: 69; CYP2C9 inhib: 81; CYP2C9 act: inactive

Results for COc1ccc(CNC(=O)CN(CC2CCCO2)C(=O)CNS(=O)(=O)c2ccc(F)cc2)cc1 (centres undefined) ?
Mac1 fbg inh: inactive; CD11b adhes enh: inactive; CYP2C19 act: inactive; CYP2C19 inhib: inactive; CYP2C9 inhib: inactive; CYP2C9 act: inactive

What do the screens show for `CC(=O)Nn1c(-c2ccccc2)cc2ccccc21`?
Mac1 fbg inh: inactive; CD11b adhes enh: inactive; CYP2C19 act: inactive; CYP2C19 inhib: inactive; CYP2C9 inhib: inactive; CYP2C9 act: inactive

Results for CCn1nc(C)c(/C=C2\CCCC3=C2OC(N)=C(C#N)C3c2c(C)nn(CC)c2C)c1C (centres undefined) ?
Mac1 fbg inh: inactive; CD11b adhes enh: inactive; CYP2C19 act: inactive; CYP2C19 inhib: inactive; CYP2C9 inhib: inactive; CYP2C9 act: inactive

What do the screens show for `CCC(=O)Nc1cccc(NC(=O)COc2ccc(OC)cc2)c1`?
Mac1 fbg inh: inactive; CD11b adhes enh: inactive; CYP2C19 act: inactive; CYP2C19 inhib: inactive; CYP2C9 inhib: inactive; CYP2C9 act: inactive

How did CC1Cc2ccccc2N1C(=O)CN1C(=O)C(=O)N(Cc2ccccc2)C1=O (centres undefined) do in these assays?
Mac1 fbg inh: inactive; CD11b adhes enh: inactive; CYP2C19 act: inactive; CYP2C19 inhib: inactive; CYP2C9 inhib: inactive; CYP2C9 act: inactive

Results for CCN(CC)c1nc2ccccc2nc1C(C#N)C(=O)NCCc1ccccc1 (centres undefined) ?
Mac1 fbg inh: inactive; CD11b adhes enh: inactive; CYP2C19 act: inactive; CYP2C19 inhib: inactive; CYP2C9 inhib: 54; CYP2C9 act: inactive

Results for COC(=O)c1cc(NC(=O)Cc2ccccc2[N+](=O)[O-])cc(C(=O)OC)c1 ?
Mac1 fbg inh: inactive; CD11b adhes enh: inactive; CYP2C19 act: inactive; CYP2C19 inhib: inactive; CYP2C9 inhib: 79; CYP2C9 act: inactive

How did COC(=O)C(Cc1ccccc1)NC(=O)C12CC3CC(CC(C3)C1)C2 (centres undefined) do in these assays?
Mac1 fbg inh: inactive; CD11b adhes enh: inactive

What do the screens show for `COc1ccc(CN(Cc2ccccn2)S(=O)(=O)c2ccc(-n3cnnn3)c(OC)c2)cc1`?
Mac1 fbg inh: inactive; CD11b adhes enh: inactive; CYP2C19 act: inactive; CYP2C19 inhib: 89.2; CYP2C9 inhib: 92.0; CYP2C9 act: inactive

How did CCCCCCOC(=O)c1ccc(OC(=O)c2cccnc2)cc1 do in these assays?
Mac1 fbg inh: inactive; CD11b adhes enh: inactive; CYP2C19 act: inactive; CYP2C19 inhib: 71.5; CYP2C9 inhib: 86.4; CYP2C9 act: inactive

What do the screens show for `CCCC(=O)Nc1ccc(Cl)c(NC(=O)c2cccnc2Cl)c1`?
CYP2C19 act: inactive; CYP2C19 inhib: inactive; CYP2C9 inhib: inactive; CYP2C9 act: inactive

Results for O=C(N/N=C/c1ccncc1)/C(=C/c1ccccc1)NC(=O)c1ccccc1 ?
Mac1 fbg inh: inactive; CD11b adhes enh: inactive; CYP2C19 act: inactive; CYP2C19 inhib: 51; CYP2C9 inhib: 79; CYP2C9 act: inactive

What do the screens show for `Cc1nn(-c2nc3ccccc3[nH]2)c(N)c1-c1ccc(Cl)cc1`?
Mac1 fbg inh: inactive; CD11b adhes enh: inactive; CYP2C19 act: inactive; CYP2C19 inhib: inactive; CYP2C9 inhib: inactive; CYP2C9 act: inactive

What do the screens show for `C=CCn1sc(=N)c(C#N)c1N`?
Mac1 fbg inh: inactive; CD11b adhes enh: inactive; CYP2C19 act: inactive; CYP2C19 inhib: inactive; CYP2C9 inhib: inactive; CYP2C9 act: inactive

What do the screens show for `CCCC(C(=O)c1ccccc1)n1cncn1` (centres undefined)?
Mac1 fbg inh: inactive; CD11b adhes enh: inactive; CYP2C19 act: inactive; CYP2C19 inhib: inactive; CYP2C9 inhib: inactive; CYP2C9 act: inactive

What do the screens show for `O=C1NC(=O)C2C1C(c1ccccc1)N1C3C(=O)NC(=O)C3C(c3ccccc3)N21` (centres undefined)?
Mac1 fbg inh: inactive; CD11b adhes enh: inactive; CYP2C19 act: inactive; CYP2C19 inhib: inactive; CYP2C9 inhib: inactive; CYP2C9 act: inactive

What do the screens show for `N#Cc1ccc2ccn(CC(=O)NC3CCCCCC3)c2c1`?
Mac1 fbg inh: inactive; CD11b adhes enh: inactive; CYP2C19 act: inactive; CYP2C19 inhib: 58; CYP2C9 inhib: inactive; CYP2C9 act: inactive

What do the screens show for `N#Cc1c(NC(=O)CCN2C(=O)c3ccccc3C2=O)oc(-c2ccccc2)c1-c1ccccc1`?
Mac1 fbg inh: inactive; CD11b adhes enh: inactive; CYP2C19 act: inactive; CYP2C19 inhib: inactive; CYP2C9 inhib: 82; CYP2C9 act: inactive

What do the screens show for `Cc1cc(NC(=O)c2ccccc2)sc1C`?
Mac1 fbg inh: inactive; CD11b adhes enh: inactive; CYP2C19 act: inactive; CYP2C19 inhib: inactive; CYP2C9 inhib: inactive; CYP2C9 act: inactive

How did O=C(c1ccco1)N1CCN(S(=O)(=O)c2cccc(C(F)(F)F)c2)CC1 do in these assays?
Mac1 fbg inh: inactive; CD11b adhes enh: inactive; CYP2C19 act: inactive; CYP2C19 inhib: 83; CYP2C9 inhib: 71; CYP2C9 act: inactive

What do the screens show for `COC(=O)c1c(C)[nH]c(C(=O)/C=C/c2cccc(Cl)c2)c1C`?
Mac1 fbg inh: inactive; CD11b adhes enh: inactive

What do the screens show for `Cc1ccc(SCc2nc3ccccc3[nH]2)cc1`?
CYP2C19 act: inactive; CYP2C19 inhib: 89; CYP2C9 inhib: inactive; CYP2C9 act: inactive

What do the screens show for `Brc1ccc(NCc2nnc3n2CCCCC3)cc1`?
Mac1 fbg inh: inactive; CD11b adhes enh: inactive; CYP2C19 act: inactive; CYP2C19 inhib: 64; CYP2C9 inhib: inactive; CYP2C9 act: inactive

Results for Cc1ccc2c(c1)c(CC(=O)Nc1ccc(F)cc1)c(C(=O)O)n2C ?
Mac1 fbg inh: inactive; CD11b adhes enh: inactive; CYP2C19 act: inactive; CYP2C19 inhib: inactive; CYP2C9 inhib: 65; CYP2C9 act: inactive

Results for CCOC(=O)c1[nH]c(C)c(/C(O)=C2\C(=O)C(=O)N(CCN(C)C)C2c2ccco2)c1C (centres undefined) ?
Mac1 fbg inh: inactive; CD11b adhes enh: inactive; CYP2C19 act: inactive; CYP2C19 inhib: inactive; CYP2C9 inhib: inactive; CYP2C9 act: inactive

What do the screens show for `COC(=O)Cc1[nH]nc2c1C1(C(=O)N(Cc3ccccc3)c3ccccc31)C(C#N)=C(N)O2` (centres undefined)?
Mac1 fbg inh: inactive; CD11b adhes enh: inactive; CYP2C19 act: inactive; CYP2C19 inhib: 64; CYP2C9 inhib: 61; CYP2C9 act: inactive

How did CCc1sc(C(=O)NC2CCN(C)CC2)cc1Br do in these assays?
Mac1 fbg inh: inactive; CD11b adhes enh: inactive; CYP2C19 act: inactive; CYP2C19 inhib: inactive; CYP2C9 inhib: inactive; CYP2C9 act: inactive

Results for COCCn1nnnc1CN1CCN(c2cccc(C(F)(F)F)c2)CC1 ?
Mac1 fbg inh: inactive; CD11b adhes enh: inactive; CYP2C19 act: inactive; CYP2C19 inhib: 78; CYP2C9 inhib: inactive; CYP2C9 act: inactive
